Here are results for two molecules from ChEMBL document CHEMBL1961873, “Compounds: GSK PKIS; Assays: Nanosyn kinase panel” (2012).

Structures are written as SMILES.

In assay [1] the target is T1, Inhibitor of nuclear factor kappa-B kinase subunit epsilon (Homo sapiens) (UniProt Q14164).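 Also: reported values are averaged percent inhibition figures against human IKKε.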
T1 sequence (whole entry): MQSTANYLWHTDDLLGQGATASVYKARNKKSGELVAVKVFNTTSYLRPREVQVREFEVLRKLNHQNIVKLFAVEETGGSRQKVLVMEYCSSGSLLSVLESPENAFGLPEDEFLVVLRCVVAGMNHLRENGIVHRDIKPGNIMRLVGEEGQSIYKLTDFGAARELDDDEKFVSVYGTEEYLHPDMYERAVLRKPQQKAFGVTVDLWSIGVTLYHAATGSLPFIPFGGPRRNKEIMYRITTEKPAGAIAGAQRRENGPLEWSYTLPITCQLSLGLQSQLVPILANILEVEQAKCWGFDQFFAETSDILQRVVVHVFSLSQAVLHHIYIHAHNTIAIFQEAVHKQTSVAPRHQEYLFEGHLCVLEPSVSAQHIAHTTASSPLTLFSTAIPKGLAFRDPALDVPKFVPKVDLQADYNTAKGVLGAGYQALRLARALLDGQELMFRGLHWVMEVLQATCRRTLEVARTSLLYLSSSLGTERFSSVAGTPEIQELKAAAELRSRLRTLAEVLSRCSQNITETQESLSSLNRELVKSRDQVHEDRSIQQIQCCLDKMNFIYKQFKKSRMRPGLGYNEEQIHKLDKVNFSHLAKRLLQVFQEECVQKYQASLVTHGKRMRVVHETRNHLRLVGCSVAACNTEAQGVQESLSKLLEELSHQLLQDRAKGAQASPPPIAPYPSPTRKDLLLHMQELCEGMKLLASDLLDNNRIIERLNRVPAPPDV
The following applies: at 1 µM.

Assay [2] has as its target T2, Serine/threonine-protein kinase Nek1 (Homo sapiens) (UniProt Q96PY6).
T2 sequence (whole entry): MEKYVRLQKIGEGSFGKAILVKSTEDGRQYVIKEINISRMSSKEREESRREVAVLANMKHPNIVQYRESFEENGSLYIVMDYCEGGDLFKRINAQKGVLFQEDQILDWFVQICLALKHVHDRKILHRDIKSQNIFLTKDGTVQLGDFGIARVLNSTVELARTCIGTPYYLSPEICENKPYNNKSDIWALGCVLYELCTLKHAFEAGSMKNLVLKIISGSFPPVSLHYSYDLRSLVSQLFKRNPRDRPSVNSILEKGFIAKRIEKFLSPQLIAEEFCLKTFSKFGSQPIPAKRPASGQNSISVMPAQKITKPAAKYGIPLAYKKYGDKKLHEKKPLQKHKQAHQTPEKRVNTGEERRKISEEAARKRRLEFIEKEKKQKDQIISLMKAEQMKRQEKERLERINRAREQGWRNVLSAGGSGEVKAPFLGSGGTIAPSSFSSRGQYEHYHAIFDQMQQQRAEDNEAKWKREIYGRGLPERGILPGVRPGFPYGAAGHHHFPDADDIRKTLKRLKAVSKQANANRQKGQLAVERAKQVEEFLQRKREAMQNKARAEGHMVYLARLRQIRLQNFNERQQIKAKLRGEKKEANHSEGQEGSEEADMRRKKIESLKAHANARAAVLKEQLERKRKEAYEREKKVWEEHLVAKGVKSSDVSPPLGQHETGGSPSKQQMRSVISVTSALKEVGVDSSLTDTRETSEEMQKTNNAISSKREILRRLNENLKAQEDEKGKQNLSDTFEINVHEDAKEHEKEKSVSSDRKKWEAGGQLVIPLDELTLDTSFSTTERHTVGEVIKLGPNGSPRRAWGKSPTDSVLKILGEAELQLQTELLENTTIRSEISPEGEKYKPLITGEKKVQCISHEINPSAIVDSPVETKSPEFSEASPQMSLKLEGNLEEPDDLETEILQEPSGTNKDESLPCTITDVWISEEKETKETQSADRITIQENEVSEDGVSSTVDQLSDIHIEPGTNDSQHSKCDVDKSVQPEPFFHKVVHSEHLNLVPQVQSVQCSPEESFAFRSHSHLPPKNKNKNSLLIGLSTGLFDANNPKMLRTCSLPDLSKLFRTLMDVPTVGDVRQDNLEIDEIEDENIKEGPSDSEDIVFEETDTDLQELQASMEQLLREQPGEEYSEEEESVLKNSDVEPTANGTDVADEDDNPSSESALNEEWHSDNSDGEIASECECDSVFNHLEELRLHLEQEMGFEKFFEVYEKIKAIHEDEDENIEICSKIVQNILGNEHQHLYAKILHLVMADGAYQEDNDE
The note with it: at 0.1 µM.

Assay [3] has as its target T2, Serine/threonine-protein kinase Nek1 (Homo sapiens). The following applies: at 1 µM.
For assay [4], the target named is T3, Serine/threonine-protein kinase Nek2 (Homo sapiens) (UniProt P51955).
T3 sequence (whole entry): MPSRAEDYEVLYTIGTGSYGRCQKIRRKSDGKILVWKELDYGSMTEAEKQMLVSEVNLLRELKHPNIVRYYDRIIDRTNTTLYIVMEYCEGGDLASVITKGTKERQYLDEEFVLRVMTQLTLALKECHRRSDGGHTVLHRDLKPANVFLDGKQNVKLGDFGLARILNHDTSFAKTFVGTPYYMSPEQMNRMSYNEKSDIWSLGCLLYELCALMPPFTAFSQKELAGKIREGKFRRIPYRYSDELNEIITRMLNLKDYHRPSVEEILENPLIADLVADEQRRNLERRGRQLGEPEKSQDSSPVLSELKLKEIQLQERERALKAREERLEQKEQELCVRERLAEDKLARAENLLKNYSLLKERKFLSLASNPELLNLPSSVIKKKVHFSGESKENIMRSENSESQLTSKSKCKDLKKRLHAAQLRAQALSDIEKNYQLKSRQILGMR
The following applies: at 0.1 µM.

Assay [5] deals with T3, Serine/threonine-protein kinase Nek2 (Homo sapiens). The note with it: at 1 µM.
For assay [6], the target named is Serine/threonine-protein kinase Nek6 (Homo sapiens) (UniProt Q9HC98). The following applies: at 0.1 µM.
Assay [7] shares this target. The note with it: at 1 µM.
Assay [8] deals with Serine/threonine-protein kinase Nek7 (Homo sapiens) (UniProt Q8TDX7). The note with it: at 0.1 µM.
The target is the same in assay [9]. The following applies: at 1 µM.
For assay [10], the target named is T4, Serine/threonine-protein kinase Nek9 (Homo sapiens) (UniProt Q8TD19).
T4 sequence (whole entry): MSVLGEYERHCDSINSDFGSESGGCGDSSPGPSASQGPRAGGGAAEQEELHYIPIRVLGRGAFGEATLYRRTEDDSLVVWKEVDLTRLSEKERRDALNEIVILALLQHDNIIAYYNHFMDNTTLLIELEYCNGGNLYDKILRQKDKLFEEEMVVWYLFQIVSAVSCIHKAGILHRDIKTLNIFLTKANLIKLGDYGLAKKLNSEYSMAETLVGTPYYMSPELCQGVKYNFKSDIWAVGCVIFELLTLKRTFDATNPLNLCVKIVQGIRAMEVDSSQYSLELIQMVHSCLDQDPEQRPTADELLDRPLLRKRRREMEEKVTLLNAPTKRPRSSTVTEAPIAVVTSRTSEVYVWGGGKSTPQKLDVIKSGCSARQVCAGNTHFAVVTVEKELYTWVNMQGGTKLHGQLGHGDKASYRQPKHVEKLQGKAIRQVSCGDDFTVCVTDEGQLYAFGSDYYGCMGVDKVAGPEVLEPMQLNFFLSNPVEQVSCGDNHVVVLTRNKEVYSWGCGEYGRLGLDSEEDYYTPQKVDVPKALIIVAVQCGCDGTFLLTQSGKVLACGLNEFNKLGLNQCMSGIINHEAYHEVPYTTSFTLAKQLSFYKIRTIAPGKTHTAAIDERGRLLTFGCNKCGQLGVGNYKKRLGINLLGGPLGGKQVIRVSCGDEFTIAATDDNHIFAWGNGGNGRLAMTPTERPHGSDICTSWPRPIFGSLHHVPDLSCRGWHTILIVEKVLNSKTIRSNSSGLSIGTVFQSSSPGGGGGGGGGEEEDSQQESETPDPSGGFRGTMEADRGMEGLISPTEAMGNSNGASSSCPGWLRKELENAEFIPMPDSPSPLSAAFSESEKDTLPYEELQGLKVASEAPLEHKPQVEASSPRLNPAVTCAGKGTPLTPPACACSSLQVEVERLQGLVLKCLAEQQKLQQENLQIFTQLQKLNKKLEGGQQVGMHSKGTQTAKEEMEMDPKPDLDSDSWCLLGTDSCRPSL
The note with it: at 0.1 µM.

The target of assay [11] is T4, Serine/threonine-protein kinase Nek9 (Homo sapiens). The note with it: at 1 µM.
The target of assay [12] is Serine/threonine-protein kinase PLK1 (Homo sapiens) (UniProt P53350). The note with it: at 0.1 µM.
For assay [13] the target is unchanged. The note with it: at 1 µM.
Assay [14] concerns the target T5, Dual specificity protein kinase TTK (Homo sapiens) (UniProt P33981).
T5 sequence (whole entry): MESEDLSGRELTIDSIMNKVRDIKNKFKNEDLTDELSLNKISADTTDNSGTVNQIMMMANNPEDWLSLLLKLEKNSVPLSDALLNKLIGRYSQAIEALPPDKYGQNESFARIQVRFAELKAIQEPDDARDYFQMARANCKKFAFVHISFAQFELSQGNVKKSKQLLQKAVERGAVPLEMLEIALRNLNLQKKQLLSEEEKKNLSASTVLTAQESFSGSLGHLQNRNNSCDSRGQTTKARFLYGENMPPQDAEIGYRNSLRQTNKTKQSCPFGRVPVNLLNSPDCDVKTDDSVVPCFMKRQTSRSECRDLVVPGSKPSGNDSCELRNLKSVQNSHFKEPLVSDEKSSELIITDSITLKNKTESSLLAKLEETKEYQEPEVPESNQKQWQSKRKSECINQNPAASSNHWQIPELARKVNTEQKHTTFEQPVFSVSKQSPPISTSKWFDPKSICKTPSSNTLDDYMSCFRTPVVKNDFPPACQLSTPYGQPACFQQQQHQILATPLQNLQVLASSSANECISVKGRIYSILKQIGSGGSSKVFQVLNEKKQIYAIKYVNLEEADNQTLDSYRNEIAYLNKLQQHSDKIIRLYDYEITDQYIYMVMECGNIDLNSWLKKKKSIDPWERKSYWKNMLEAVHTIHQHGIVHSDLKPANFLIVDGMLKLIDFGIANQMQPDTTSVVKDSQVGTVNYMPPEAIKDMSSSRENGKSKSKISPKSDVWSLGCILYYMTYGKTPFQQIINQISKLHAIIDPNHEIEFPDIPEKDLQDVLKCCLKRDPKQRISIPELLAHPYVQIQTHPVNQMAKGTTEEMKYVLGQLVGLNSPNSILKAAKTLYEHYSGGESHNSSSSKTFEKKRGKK
The note with it: at 0.1 µM.

Assay [15] relates to T6, Receptor-type tyrosine-protein kinase FLT3 (Homo sapiens), P36888 [D835Y].
T6 sequence (whole entry): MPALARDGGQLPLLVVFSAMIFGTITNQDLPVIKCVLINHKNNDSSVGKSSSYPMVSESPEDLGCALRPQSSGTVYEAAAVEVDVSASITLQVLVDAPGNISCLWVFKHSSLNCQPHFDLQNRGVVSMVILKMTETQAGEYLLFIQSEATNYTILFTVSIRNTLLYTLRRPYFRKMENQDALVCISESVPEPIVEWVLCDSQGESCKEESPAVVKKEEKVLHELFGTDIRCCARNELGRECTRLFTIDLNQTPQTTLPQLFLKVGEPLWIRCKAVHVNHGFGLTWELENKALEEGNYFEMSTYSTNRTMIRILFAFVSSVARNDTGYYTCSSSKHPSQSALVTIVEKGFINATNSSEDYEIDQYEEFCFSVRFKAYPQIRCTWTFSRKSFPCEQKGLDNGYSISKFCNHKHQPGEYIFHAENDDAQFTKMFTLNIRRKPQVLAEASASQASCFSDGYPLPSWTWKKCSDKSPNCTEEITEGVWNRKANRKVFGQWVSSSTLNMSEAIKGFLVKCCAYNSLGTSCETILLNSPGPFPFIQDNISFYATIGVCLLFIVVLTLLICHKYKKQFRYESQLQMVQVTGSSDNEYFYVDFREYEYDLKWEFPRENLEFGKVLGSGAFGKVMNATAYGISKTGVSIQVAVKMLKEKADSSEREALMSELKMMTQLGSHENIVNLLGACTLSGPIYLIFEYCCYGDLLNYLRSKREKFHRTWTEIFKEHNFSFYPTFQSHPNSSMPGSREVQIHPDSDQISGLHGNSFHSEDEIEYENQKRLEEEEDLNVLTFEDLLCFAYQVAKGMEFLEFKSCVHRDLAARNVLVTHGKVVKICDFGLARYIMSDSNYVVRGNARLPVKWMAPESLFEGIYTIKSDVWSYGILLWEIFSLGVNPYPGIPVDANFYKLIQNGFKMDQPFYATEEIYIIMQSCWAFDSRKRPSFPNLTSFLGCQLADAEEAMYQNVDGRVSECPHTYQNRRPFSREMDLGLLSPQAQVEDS
The following applies: at 1 µM.

Assay [16] addresses Vascular endothelial growth factor receptor 3 (Homo sapiens) (UniProt P35916). The following applies: at 0.1 µM.
For assay [17] the target is unchanged. The following applies: at 1 µM.
The target in assay [18] is Macrophage colony-stimulating factor 1 receptor (Homo sapiens) (UniProt P07333). The following applies: at 0.1 µM.
Assay [19] shares this target. The note with it: at 1 µM.
Assay [20] has as its target Tyrosine-protein kinase Fyn (Homo sapiens) (UniProt P06241). The note with it: at 0.1 µM.

Chain of Serine/threonine-protein kinase Nek7 (Homo sapiens) (Q8TDX7 whole entry, looked up): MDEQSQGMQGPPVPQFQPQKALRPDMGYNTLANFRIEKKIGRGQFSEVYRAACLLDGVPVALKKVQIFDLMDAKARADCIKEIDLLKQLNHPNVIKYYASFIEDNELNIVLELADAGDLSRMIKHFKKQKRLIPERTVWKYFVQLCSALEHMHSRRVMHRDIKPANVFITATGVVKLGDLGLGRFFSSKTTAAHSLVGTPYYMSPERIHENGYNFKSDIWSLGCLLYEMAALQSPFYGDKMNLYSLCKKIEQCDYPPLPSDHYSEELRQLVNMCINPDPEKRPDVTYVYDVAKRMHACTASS
Chain of Vascular endothelial growth factor receptor 3 (Homo sapiens) (P35916 whole entry): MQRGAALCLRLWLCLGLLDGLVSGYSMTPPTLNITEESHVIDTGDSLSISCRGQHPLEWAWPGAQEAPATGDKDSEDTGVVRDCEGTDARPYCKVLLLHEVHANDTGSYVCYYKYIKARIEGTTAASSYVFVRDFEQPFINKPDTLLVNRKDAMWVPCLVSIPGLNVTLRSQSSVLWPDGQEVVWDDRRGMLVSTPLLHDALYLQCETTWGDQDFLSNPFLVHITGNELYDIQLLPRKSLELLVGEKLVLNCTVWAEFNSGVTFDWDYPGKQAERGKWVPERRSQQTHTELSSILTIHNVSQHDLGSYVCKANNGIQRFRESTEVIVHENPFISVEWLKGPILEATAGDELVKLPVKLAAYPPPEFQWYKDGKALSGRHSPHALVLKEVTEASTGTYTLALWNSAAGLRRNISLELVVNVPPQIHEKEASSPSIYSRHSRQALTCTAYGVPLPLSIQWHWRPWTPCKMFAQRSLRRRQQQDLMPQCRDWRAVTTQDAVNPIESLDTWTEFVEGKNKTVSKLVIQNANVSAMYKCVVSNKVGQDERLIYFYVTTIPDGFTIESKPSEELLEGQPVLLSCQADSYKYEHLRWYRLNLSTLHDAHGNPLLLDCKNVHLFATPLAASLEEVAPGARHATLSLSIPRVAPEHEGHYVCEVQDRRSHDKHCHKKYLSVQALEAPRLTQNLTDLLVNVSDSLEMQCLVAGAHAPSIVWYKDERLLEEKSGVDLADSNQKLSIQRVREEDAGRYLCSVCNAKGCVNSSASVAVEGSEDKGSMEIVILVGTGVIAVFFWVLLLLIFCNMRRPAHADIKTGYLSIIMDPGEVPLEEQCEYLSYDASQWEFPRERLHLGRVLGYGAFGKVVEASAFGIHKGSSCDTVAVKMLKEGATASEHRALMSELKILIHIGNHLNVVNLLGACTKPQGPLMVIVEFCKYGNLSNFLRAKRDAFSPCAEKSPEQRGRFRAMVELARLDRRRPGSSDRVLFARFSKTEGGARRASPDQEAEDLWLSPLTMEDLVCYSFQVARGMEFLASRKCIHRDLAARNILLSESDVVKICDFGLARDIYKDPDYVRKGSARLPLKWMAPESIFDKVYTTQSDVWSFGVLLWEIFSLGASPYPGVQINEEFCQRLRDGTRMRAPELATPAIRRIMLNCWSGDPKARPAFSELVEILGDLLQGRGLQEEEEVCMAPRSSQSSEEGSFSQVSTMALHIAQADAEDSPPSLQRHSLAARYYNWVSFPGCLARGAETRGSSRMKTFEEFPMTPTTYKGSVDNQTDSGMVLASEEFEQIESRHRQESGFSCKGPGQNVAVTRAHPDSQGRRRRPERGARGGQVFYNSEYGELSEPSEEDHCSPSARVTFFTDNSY
Chain of Serine/threonine-protein kinase PLK1 (Homo sapiens) (P53350 whole entry): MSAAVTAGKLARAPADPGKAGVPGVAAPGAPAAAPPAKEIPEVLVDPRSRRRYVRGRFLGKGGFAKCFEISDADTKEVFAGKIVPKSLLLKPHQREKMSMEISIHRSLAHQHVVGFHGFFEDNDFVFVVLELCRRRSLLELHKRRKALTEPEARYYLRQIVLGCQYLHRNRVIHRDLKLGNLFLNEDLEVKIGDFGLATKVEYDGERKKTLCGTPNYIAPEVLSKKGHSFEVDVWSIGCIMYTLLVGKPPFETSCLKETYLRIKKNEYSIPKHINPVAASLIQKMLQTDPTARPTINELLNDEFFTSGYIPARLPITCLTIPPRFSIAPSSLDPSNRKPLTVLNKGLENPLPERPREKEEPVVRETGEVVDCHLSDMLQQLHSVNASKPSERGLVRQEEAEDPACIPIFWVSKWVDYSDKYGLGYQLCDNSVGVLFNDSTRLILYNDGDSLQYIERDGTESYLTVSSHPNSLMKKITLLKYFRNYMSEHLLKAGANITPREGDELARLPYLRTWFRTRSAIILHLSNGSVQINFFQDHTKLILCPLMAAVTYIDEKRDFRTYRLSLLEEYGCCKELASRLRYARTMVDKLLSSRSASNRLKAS
Chain of Serine/threonine-protein kinase Nek6 (Homo sapiens) (Q9HC98 whole entry): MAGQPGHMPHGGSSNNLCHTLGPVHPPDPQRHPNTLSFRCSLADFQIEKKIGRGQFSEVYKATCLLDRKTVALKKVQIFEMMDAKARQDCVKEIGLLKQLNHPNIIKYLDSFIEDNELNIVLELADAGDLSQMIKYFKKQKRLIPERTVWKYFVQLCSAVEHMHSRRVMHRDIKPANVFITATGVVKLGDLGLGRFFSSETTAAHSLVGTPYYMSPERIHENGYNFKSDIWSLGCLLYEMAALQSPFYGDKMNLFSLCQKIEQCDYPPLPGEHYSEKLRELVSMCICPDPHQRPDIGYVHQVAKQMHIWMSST
Chain of Macrophage colony-stimulating factor 1 receptor (Homo sapiens) (P07333 whole entry): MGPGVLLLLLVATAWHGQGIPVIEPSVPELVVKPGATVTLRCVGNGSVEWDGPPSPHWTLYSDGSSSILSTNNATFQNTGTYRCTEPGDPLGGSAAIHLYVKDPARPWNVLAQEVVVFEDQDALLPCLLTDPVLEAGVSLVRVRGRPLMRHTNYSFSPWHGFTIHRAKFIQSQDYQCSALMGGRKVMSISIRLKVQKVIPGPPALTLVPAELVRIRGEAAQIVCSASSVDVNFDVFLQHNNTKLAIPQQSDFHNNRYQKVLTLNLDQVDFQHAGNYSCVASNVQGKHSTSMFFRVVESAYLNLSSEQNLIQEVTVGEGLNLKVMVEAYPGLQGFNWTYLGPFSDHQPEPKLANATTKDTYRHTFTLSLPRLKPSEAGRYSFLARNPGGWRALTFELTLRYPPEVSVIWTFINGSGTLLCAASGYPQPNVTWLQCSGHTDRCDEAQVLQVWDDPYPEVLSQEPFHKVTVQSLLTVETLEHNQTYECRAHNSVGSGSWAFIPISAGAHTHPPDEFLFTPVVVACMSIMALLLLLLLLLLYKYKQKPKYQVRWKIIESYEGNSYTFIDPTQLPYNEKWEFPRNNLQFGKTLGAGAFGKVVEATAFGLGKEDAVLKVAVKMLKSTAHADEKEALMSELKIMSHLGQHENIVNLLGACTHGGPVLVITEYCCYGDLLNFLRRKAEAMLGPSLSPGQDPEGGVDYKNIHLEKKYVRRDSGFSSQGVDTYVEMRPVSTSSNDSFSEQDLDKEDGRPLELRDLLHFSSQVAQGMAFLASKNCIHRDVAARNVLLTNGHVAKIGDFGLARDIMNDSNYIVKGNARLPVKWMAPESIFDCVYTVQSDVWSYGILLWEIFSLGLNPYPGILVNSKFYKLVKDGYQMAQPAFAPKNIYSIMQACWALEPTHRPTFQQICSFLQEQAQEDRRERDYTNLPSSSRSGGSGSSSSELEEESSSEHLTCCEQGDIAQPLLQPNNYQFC
Chain of Tyrosine-protein kinase Fyn (Homo sapiens) (P06241 2-537 limits assumed): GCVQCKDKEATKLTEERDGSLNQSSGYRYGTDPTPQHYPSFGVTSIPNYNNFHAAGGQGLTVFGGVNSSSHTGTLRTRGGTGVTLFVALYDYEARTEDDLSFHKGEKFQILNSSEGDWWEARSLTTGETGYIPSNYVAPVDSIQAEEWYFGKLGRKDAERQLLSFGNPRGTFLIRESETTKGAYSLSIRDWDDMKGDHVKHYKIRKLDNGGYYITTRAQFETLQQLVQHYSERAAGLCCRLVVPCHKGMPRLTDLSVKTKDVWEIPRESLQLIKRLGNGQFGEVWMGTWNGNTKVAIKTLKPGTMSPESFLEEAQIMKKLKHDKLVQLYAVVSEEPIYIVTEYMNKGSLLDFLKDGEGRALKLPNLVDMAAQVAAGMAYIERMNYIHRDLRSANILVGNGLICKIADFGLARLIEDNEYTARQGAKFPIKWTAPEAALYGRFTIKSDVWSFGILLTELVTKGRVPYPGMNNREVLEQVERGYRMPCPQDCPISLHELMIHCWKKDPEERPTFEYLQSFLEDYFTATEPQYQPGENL

`CN(C)CCCn1c(-c2nonc2N)nc2cnccc21`: the inhibition came to 4.6% in assay [1]; 2.29% in assay [2]; 2.28% in assay [3]; 5.09% in assay [4]; 5.23% in assay [5]; 0.8% in [6]. Also, the inhibition in assay [7] amounted to 5.07%; in [8], 6.28%; in assay [9], 1.98%; in [10], 8.39%; in [11], 12.3%; in [12] it was 3.73%. In addition, the inhibition in [13] is 4.15%; in assay [14], 8.12%; in [15], -1.23%; in assay [16], 15.4%; in assay [17], 15.3%; in [18] it was 2.34%. For the same molecule, the inhibition in assay [19] came to 1.06%; in [20], 2.62%.
`CS(=O)(=O)Nc1cccc(-c2ccc3c(NC(=O)C4CC4)n[nH]c3c2)c1`: the inhibition came out at 2.59% in [1]; 0.75% in assay [2]; 1.07% in assay [3]; 1.36% in assay [4]; 0.27% in [5]; 1.36% in assay [6]. Besides, the inhibition in [7] is -1.38%; in [8], 2.34%; in assay [9], 1.08%; in [10] it was 2.01%; in assay [11], 3.4%; in assay [12], 0.09%. Moreover, the inhibition in assay [13] is 2.1%; in [14], 2.91%; in assay [15] it was -5.02%; in assay [16], 3.41%; in assay [17], 1.96%; in [18], -0.21%. Moreover, the inhibition amounted to 1.8% in [19] and 2.53% in [20].

By inhibition is commonly meant the drop in the measured response relative to a control, in per cent.
